From PubChem BioAssay
SW480 rereplic: A quantitative high throughput screen for small molecules that induce DNA re-replication in SW480 colon adenocarcinoma cells. 340,000 tested, 1.8% active. Potency, µM (series often up to 46.1 µM), inactives show top-dose re-replication activation, most hits filed as activators. SW480 DNA re-replication, Hoechst DNA content imaging, 48 h. AID 624297, 2012; note: % of control where 0% means no effect; nearly all actives have a fitted effect of over 55% in size
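250 cells/well; 23 nL cpd via pin tool; 48 hr, 37 C, 5% CO2; Hoechst 40 min; imager read of total nuclear intensity, ex 405/em 500-530 nm.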
ELG1 DNA repair: qHTS screen for small molecules that inhibit ELG1-dependent DNA repair in human embryonic kidney (HEK293T) cells expressing luciferase-tagged ELG1; HEK293T ELG1-luciferase reporter, luminescence, 16 h; DNA damage induced by 5-fluorouridine; 330,000 tested, 2.3% active; Potency, µM (series often up to 46.1 µM), without a hit: top-dose activity change, negative = inhibition, usual class: inhibitors; note: % is set by controls: 0 for no effect and ±100 for the full control effect; nearly all actives have a fitted effect of over 55% in size
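Step one: seed 2,000 cells per well. Step two: pin-transfer compound or DMSO alongside 5-fluorouridine. Step three: incubate 16 hr, 37 °C, 5% CO2. Step four: add ONE-Glo, wait 30 min, read luminescence.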
MCF10A rerep: A quantitative high throughput screen for small molecules that induce DNA re-replication in MCF 10a normal breast cells; MCF 10A DNA re-replication, Hoechst nuclear intensity, 48 h; Potency, µM (titrated, usually from 46.1 µM), for the others: top-dose activity, positive = re-replication, usual class: activators; 350,000 tested, 2.9% active; note: % of control where 0% means no effect; nearly all actives have a fitted effect of over 50% in size
KB-3-1 cytotox: qHTS assay for MDR1-selective chemotherapeutics: Primary screen using the parental adenocarcinoma cell KB-3-1 | KB-3-1 viability, CellTiter-Glo ATP luminescence, 72 h | Potency, µM (series often up to 46.1 µM), actives largely listed as cytotoxic | 400,000 tested, 1.4% active; note: % is set by controls: 0 for no effect and ±100 for the full control effect; nearly all actives have a fitted effect of over 60% in size
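Cytotoxicity in the drug-sensitive parental line KB-3-1 was scored as loss of CellTiter-Glo luminescence following 72 h incubation with compound. Values come from curve fitting of normalized concentration-response data.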
KB-V1 MDR tox: qHTS assay for MDR1-selective chemotherapeutics: Primary screen using the drug-selected MDR subline cells KB-V1 | KB-V1 MDR cells viability, CellTiter-Glo, 72 h | Potency, µM (top dose mostly 46.1 µM), actives largely listed as cytotoxic | 400,000 tested, 3.4% active; note: % is set by controls: 0 for no effect and ±100 for the full control effect; nearly all actives have a fitted effect of over 60% in size
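KB-V1, DMEM (no phenol red) + 10% FBS; cpd pin-transferred, titration series; 72 h, 37 degrees C; CellTiter-Glo, luminescence. Data normalized, curve-fit.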
Starred values were filed as active, the others as inactive; i = inactive; u = inconclusive; x = no result given; [ ] = another dose, or the depositor's remark. Shown are actives, neighbours in structure and some others; about 8.2% of the full set was active somewhere. Calls come from the whole dose curve; as a rule, active = well fitted curve in the direction sought with a large enough effect; inconclusive = small, poorly fitted or top-dose-only effect, or another doubt; inactive = no such curve, though single readings can be large; an effect the other way counts as inactive or inconclusive. Potency is the fitted concentration of half-maximal effect.

SMILES	SW480 rereplic	ELG1 DNA repair	MCF10A rerep	KB-3-1 cytotox	KB-V1 MDR tox
O=C(NC(Nc1nc2ccc([N+](=O)[O-])cc2s1)(C(F)(F)F)C(F)(F)F)c1cccnc1	12%	u	28%	12µM*	u
CN1C(=O)C(O)(CC(=O)c2cccnc2)c2ccccc21 (centres undefined)	-4%	6%	u	i	i
CCOC(=O)/C=C/C(=O)Nc1cccc([N+](=O)[O-])c1	x	6%	3.7µM*	u	i
COc1ccc(N2CCN(C(=O)c3ccc(SC)cc3OC)CC2)cc1	8%	-13%	-1%	i	u
CCc1ccc(NC(=O)Cn2c(=O)c(-c3ccccc3NC(C)=O)nc3ccccc32)cc1	x	x	x	i	u
O=C(COc1cccc(Cl)c1)Nc1ccccc1N1CCCCC1	6%	12%	18µM*	i	u
C[C@H]1CN([C@@H](C)CO)C(=O)c2cc(Br)cnc2O[C@H]1CN(C)C(=O)c1ccc2c(c1)OCO2	x	x	x	i	i
CCc1ccc(-c2cc(C(=O)N/N=C/c3c[nH]c4ccccc34)[nH]n2)cc1	6.5µM*	u	21µM*	u	u
COc1ccc(-c2cc(-c3ccc(Cl)cc3)c(C#N)c(SCC(=O)O)n2)cc1	-61%	-13%	16µM*	i	i
CCN(CC)c1ccc(/C=N/NC(=S)NCc2ccccc2)cc1	u	-16%	21µM*	i	i
COC(=O)c1ccc(CNC(=O)C(Cc2ccccc2)NC(=O)c2ccccc2)cc1 (centres undefined)	x	x	x	i	i
CCN(CC)c1ccc2cc(-c3nc(-c4ccc(OC)cc4)cs3)c(=O)oc2c1	1.8µM*	-1%	u	i	18µM*
CCN(CC)S(=O)(=O)c1ccc2c(c1)nc(CCC(=O)Nc1ccccc1Cc1ccccc1)n2CC	u	-16%	22%	i	21µM*
COc1ccc(N2C(=O)c3ccccc3NC(=O)C2C(=O)NCC(C)C)cc1 (centres undefined)	x	x	x	i	i
COc1ccc(C2=NS(=O)(=O)N(C)C(C(=O)N3CCc4ccccc4C3)=C2)cc1OC	14%	18µM*	-2%	u	u
CN(C)S(=O)(=O)c1cccc(NC(=O)c2cc(-c3cccs3)nc3ccccc23)c1	u	7.3µM*	u	i	u
CN1/C(=C/C(=O)c2nc(S(C)(=O)=O)ncc2Cl)C(C)(C)c2ccccc21	12µM*	u	u	u	u
COc1cc(NC(=O)c2ccccc2)c(OC)cc1Cl	-3%	-8%	-8%	i	i
O=C(CSc1ccnc(=O)[nH]1)NCc1ccc(F)cc1	x	x	x	i	u
CC(C)(CN1CCCCC1)NS(=O)(=O)c1ccc(Cl)cc1	3%	x	11%	i	i
O=C(CO)c1c[nH]c2ccccc12	x	x	x	u	i
Cc1ccc(C)c(S(=O)(=O)N2CCN(C(=O)CNC(=O)c3ccc4ccccc4c3)CC2)c1	u	u	u	u	23µM*
CC(C)C(=O)NCC(c1ccc2c(c1)OCO2)N1CCN(c2ccccc2F)CC1 (centres undefined)	x	x	x	i	i
CC(C)(C)n1nnnc1C(c1cccs1)N(Cc1ccccc1)Cc1cccnc1 (centres undefined)	-2%[9.22 µM]	4%	5%	u	u
Nc1ccc(C(=O)OCC(=O)N2c3ccccc3Sc3ccccc32)cc1[N+](=O)[O-]	-6%	-15%	u	u	6.5µM*
SMILES	SW480 rereplic	ELG1 DNA repair	MCF10A rerep	KB-3-1 cytotox	KB-V1 MDR tox
CCOC(=O)CSC1=C(C#N)C(c2ccc(C)cc2)C(C(=O)OC)C(=O)N1 (centres undefined)	-8%[9.22 µM]	7%	3%	i	i
Cc1cc(C)n(-c2nc(N(c3ccccc3)c3ccccc3)nc(-n3nc(C)cc3C)n2)n1	17%	26µM*	u	18µM*	2.6µM*
CCOc1ccccc1OCCCC(=O)Nc1nc2ccccc2[nH]1	12%	u	5%	i	i
COc1ccc(C(C)NCCC(c2ccc(OC(C)C)cc2)c2ccccc2OC)cc1 (centres undefined)	u	u	23µM*	21µM*	16µM*
O=C(N/N=C/c1ccc([N+](=O)[O-])o1)C(O)c1ccccc1 (centres undefined)	u	u	12µM*	u	i
O=C(Nc1ccc(Oc2ccc(NC(=O)Nc3ccccc3Cl)cc2)cc1)Nc1ccccc1Cl	12µM*	-18%	u	u	i
O=C(/C=C/c1ccc([N+](=O)[O-])cc1)c1cccs1	u	-2%	1%	i	i
Cc1cccc(OCCCC(=O)NC2CCCCC2)c1	u	11%	-3%	i	i
COc1ccc(NC(=S)N(CCC(C)C)C2CCN(C(C)C)CC2)cc1Cl	21µM*	-16%	u	i	i
O=C(Cc1cccc([N+](=O)[O-])c1)Nc1cccc(C(=O)N2CCCCC2)c1	-13%	16µM*	2%	i	i
CCOc1ccc(C2C(=O)N(C3CCCCC3)CC(=O)N2CC2CCCO2)cc1OC (centres undefined)	1%	23%	-2%	i	18µM*
Cc1ccc(CNS(=O)(=O)c2ccc(-c3cnc(C4CC4)o3)cc2)cc1	2%	-1%	13%	i	i
CCOC(=O)c1ccc(CN2Cc3ccccc3C2=O)cc1	-1%	-9%	19%	i	i
COc1ccc(C(CC(=O)O)c2ccc3c(c2)OCO3)cc1 (centres undefined)	u	6%	0%	i	i
COCCCNc1nc(N)c([N+](=O)[O-])c(Nc2ccccc2OC)n1	2%	u	u	u	i
Cc1cccc(N2CCN(C(=O)c3cc4c(=O)n(C)c5ccccc5c4n3C)CC2C)c1 (centres undefined)	15%	15µM*	6%	u	u
COc1ccccc1NC(=O)Nc1nc(CC(=O)NCc2ccccn2)cs1	12µM*	u	u	i	i
Cc1cccc(NC(=O)Cn2c(O)c(N=NC(N)=S)c3ccccc32)c1	24%	u	0%	i	i
C=CCOC(=O)C1=C(C)NC(=O)NC1c1cn(-c2ccccc2)nc1-c1cccs1 (centres undefined)	-6%	u	10%	i	21µM*
FC(F)Sc1ccc(N=C2NN=C(c3ccc4c(c3)OCCO4)CS2)cc1	12µM*	u	u	u	u
Cc1cc(C)n2ncc(/C(N)=N/OC(=O)Nc3ccccc3)c2n1	-18%	u	1%	i	i
Cc1ccc(N2C(=O)CC(c3ccccc3F)C3=C2COC3=O)cc1Cl (centres undefined)	x	x	x	i	i
